FBA Mtb inh = Mtb FBA enzyme inhibitors, primary screen, biochemical, fluorescence, strain H37Rv; inhibition, % at 1 µM; Fructose-bisphosphate aldolase (Mycobacterium tuberculosis (strain ATCC 25618 / H37Rv)), …; purified M. tuberculosis FBA, fluorescence read-out; 2.3% of 360,000 active; in the data active = inhibition above about 27%
Target sequence (P9WQA3 whole entry, looked up): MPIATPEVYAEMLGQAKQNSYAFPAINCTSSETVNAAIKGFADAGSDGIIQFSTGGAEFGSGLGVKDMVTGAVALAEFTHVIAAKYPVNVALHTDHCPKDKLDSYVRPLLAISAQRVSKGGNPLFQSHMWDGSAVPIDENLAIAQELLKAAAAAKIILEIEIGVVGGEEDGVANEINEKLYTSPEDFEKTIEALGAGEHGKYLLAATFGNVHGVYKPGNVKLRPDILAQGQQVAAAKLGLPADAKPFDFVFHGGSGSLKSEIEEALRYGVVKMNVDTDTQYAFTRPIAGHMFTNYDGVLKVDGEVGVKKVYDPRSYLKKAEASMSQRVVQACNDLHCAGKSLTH
CCHF vOTU inh-1 = CCHFV vOTU protease inhibitors, primary screen, biochemical, Pep-AMC substrate, fluorescence; AID 651958, 2012; inhibition, % at 11.5 µM; Crimean-Congo hemorrhagic fever virus L polyprotein viral ovarian tumor (vOTU) protease …; 0.55% of 370,000 active
GDH-TPI inh = GDH-TPI coupling enzyme inhibitors, primary screen, artefact control for M. tuberculosis FBA inhibitor project, biochemical, absorbance, full deck. GDH-TPI coupled enzyme counterscreen, NADH absorbance. inhibition, % at 4.8 µM. 1.2% of 360,000 active
RecA intein inh = Mtb RecA intein splicing inhibitors, primary screen, biochemical, fluorescence, HTS; 0.75% of 290,000 active; inhibition, % (no concentration beside the values); cell-free RecA intein splicing; Protein RecA (Mycobacterium tuberculosis (strain ATCC 25618 / H37Rv)), P9WHJ3; in the data active = inhibition above about 30%
CCHF vOTU inh-2 = CCHFV vOTU protease inhibitors, confirmation, biochemical, Pep-AMC substrate, fluorescence. shares compounds with CCHF vOTU inh-1. Recombinant CCHFV vOTU. inhibition, % at 11.5 µM. 17% of 1,900 active
Each line names hits and unclear results; the compound was inactive in the other large screens (follow-up assays come after a bar, where shown); ! = a repeat was not active. Rows were chosen to be rich in hits. Some 4.2% of all compounds tested hit in one or more screens of this group. Cut-off read from the data, not from the text of the source, unless noted: active = inhibition above about 30%; inactive = the rest.

Cc1ccc(-c2nc(P(=O)(c3ccccc3)c3ccccc3)c(N3CCOCC3)o2)cc1	none
NC(=O)CN1CCN(Cc2ccc3c(c2)OCO3)CC1	none
CC(C)c1ccc(CN2CCSCC2)cc1	none
Cc1cc(F)cc(-c2cc(C(=O)NCc3cccc(Cl)c3)[nH]n2)c1	CCHF vOTU inh-1 34.0 (no result: RecA intein inh) | CCHF vOTU inh-2 inactive
Cc1occc1C(=O)N/N=C/C(Br)=C/c1ccccc1	none
C[C@H](CO)N1C[C@H](C)[C@@H](CN(C)Cc2ccc(-c3ccccc3)cc2)Oc2ncc(C#C[C@@H](C)O)cc2C1=O	CCHF vOTU inh-1 33 (no result: RecA intein inh) | CCHF vOTU inh-2 inactive
CCOc1ccc(/C=N/Nc2ccccn2)cc1OC	none
CCCC1OC(c2cc3c(cc2Cl)OCO3)OCC1CC (stereo not given)	none (no result: RecA intein inh)
COc1ccc(-c2cccc(C(=O)Nc3ccc(C)cc3)c2)cc1	CCHF vOTU inh-1 31.2 | CCHF vOTU inh-2 inactive
O=C1Nc2ccc(S(=O)(=O)N3CCCC3)c3cccc1c23	none
Cc1ccc(OCC(=O)NNC(=O)c2cc(S(=O)(=O)N(C)C)ccc2N2CCCC2)cc1	CCHF vOTU inh-1 32.6 (no result: RecA intein inh) | CCHF vOTU inh-2 inactive
Cc1ccc(S(=O)(=O)N2C(c3ccc(Cl)c(Cl)c3)CC=C(C(=O)O)C2c2ccc(Cl)cc2)cc1 (stereo not given)	CCHF vOTU inh-1 35.2 (no result: FBA Mtb inh, GDH-TPI inh, RecA intein inh) | CCHF vOTU inh-2 inactive
O=C(O)c1ccccc1-c1c2cc(I)c(=O)c(I)c-2oc2c(I)c(O)c(I)cc12	CCHF vOTU inh-1 36.6! (no result: RecA intein inh) | CCHF vOTU inh-2 38.6
c1ccc2c(-c3cccc4nccn34)cncc2c1	none (no result: RecA intein inh)
Cc1ccc(Cl)cc1N1CCN(C(=O)COc2ccc3c(c2)CCC3)CC1	CCHF vOTU inh-1 30 | CCHF vOTU inh-2 inactive
Cc1cc(C(=O)c2cnc(/N=C/N(C)C)s2)cc(C)c1O	none
NC(=O)c1ccc(NC(=O)COC(=O)c2ccccc2SCC(=O)N2CCCC2)cc1	CCHF vOTU inh-1 33 (no result: RecA intein inh) | CCHF vOTU inh-2 inactive
Cc1ccc(S(=O)(=O)N2[C@@H](c3ccc(C(C)(C)C)cc3)C(C(=O)O)=CC[C@H]2c2cccs2)cc1	CCHF vOTU inh-1 32.2 (no result: RecA intein inh) | CCHF vOTU inh-2 inactive
Cc1cc(/C=C(\C#N)C(=O)O)c(C)n1CCC(C)C	CCHF vOTU inh-1 29.7 | CCHF vOTU inh-2 inactive
N#Cc1ccccc1	none (no result: RecA intein inh)
CCOc1ccc2oc(C(=O)NCC3CCCO3)c(C)c2c1 (stereo not given)	none
CCCCNC(=S)NNC(=O)c1cc(-c2cccnc2)nc2ccccc12	CCHF vOTU inh-1 35 | CCHF vOTU inh-2 inactive
O=C1N=C(N2CCOCC2)S/C1=C\c1ccc(OS(=O)(=O)c2ccccc2)cc1	none
O=C(Nc1ccccc1SCC1CSc2nc3ccccc3c(=O)n21)c1ccccc1 (stereo not given)	none
O=C(NCc1ccc(OC(F)(F)F)cc1)C1CC(c2c(Cl)cccc2Cl)=NO1 (stereo not given)	CCHF vOTU inh-1 30 | CCHF vOTU inh-2 inactive
Cc1cc(C(=O)Nc2cccc(S(=O)(=O)N3CCOCC3)c2)c2ccccc2n1	CCHF vOTU inh-1 35.5 (no result: RecA intein inh) | CCHF vOTU inh-2 inactive
COc1ccc(NC(=O)NCCc2cccc(Cl)c2)cc1OC	none
CCOC(=O)CCCCCC(=O)Nc1ccc2c(c1)C(=O)N([C@H](C)CO)C[C@H](C)[C@@H](CN(C)C(=O)Nc1ccccc1)OCCCC[C@@H](C)O2	CCHF vOTU inh-1 38 (no result: RecA intein inh) | CCHF vOTU inh-2 inactive
CCOCCCn1c(-c2ccc(Cl)cc2)n[nH]c1=S	none
C[n+]1cccc2c(Br)ccc([O-])c21	CCHF vOTU inh-1 102.7 | CCHF vOTU inh-2 41.6
COC(=O)C1=C(C)N(Cc2ccc(C(F)(F)F)cc2)C(=NCc2ccc(OC)cc2)NC1c1ccccc1C(F)(F)F (stereo not given)	CCHF vOTU inh-1 35 (no result: FBA Mtb inh, GDH-TPI inh, RecA intein inh) | CCHF vOTU inh-2 inactive
CC[C@H](C)[C@H](NC(=O)OCc1ccccc1)C(=O)OCC(=O)N1CCN(c2ccc(OC)cc2)CC1	none (no result: RecA intein inh)
CC(C)(C)NC(=O)C1(N2C(=O)c3ccccc3C2=O)CCCC1	none (no result: RecA intein inh)
CCC(=O)N1CCCC(C)(C(=O)Nc2ccc(OC(F)F)cc2)C1 (stereo not given)	CCHF vOTU inh-1 31.4 (no result: RecA intein inh) | CCHF vOTU inh-2 inactive
N#CC(Cc1cccs1)c1nc2ccccc2[nH]1 (stereo not given)	none (no result: RecA intein inh)
Cn1c(SCC(=O)Nc2ccc3cn[nH]c3c2)nnc1-c1cccs1	none
CN(CC(=O)Nc1ccccc1Br)C(=O)CCCSc1nc2ccccc2[nH]1	none
CN(C)CCCN1c2ccc([N+](=O)[O-])cc2CCc2cc([N+](=O)[O-])ccc21	CCHF vOTU inh-1 35.4 | CCHF vOTU inh-2 inactive
CCc1ccc([C@@H]2CC=C(C(=O)O)[C@H](c3ccc(C(C)(C)C)cc3)N2S(=O)(=O)c2ccc(C)cc2)cc1	CCHF vOTU inh-1 46.0 (no result: RecA intein inh) | CCHF vOTU inh-2 inactive
Cc1ccc(-n2c(C)cc(/C=C3\NC(=O)NC3=O)c2C)c(C)c1	CCHF vOTU inh-1 32.8 | CCHF vOTU inh-2 inactive
CCNC(=O)/C(C#N)=C/c1c(N2CCN(Cc3ccc4c(c3)OCO4)CC2)nc2c(C)cccn2c1=O	none
Cc1ccc(C=Nc2ccc(N(C)C)cc2)o1	CCHF vOTU inh-1 33 | CCHF vOTU inh-2 inactive
CS(=O)(=O)Nc1ccccc1C(=O)OCC(=O)N1CCC(c2ccccc2)=N1	none (no result: RecA intein inh)
Cc1cnc(C2OCCO2)c2cccc(N)c12	CCHF vOTU inh-1 38 (no result: RecA intein inh) | CCHF vOTU inh-2 65
Cc1cccc(Cn2c(C(=O)OC(C)C)cc3c2ccn3C)c1	CCHF vOTU inh-1 35.0 | CCHF vOTU inh-2 inactive
C=C(C)C(=O)Nc1nnc(-c2cccs2)s1	none
COC(=O)c1ccc(N=NNc2ccc(C(=O)OC)cc2)cc1	CCHF vOTU inh-1 33.1 | CCHF vOTU inh-2 inactive
CCOc1ccccc1NC(=O)COC(=O)c1ccccc1SCC(=O)N1CCCC1	CCHF vOTU inh-1 37 | CCHF vOTU inh-2 inactive
CCCCNc1c(-c2ccc(SC(C)CC)cc2)nc2ccc(Cl)cn12 (stereo not given)	none (no result: FBA Mtb inh, GDH-TPI inh, RecA intein inh)
CC(C)CNC(=O)OCc1cn(Cc2ccccc2C(F)(F)F)nn1	none (no result: FBA Mtb inh, GDH-TPI inh, RecA intein inh)
CCc1cc2c(=O)c(-c3nc4ccccc4[nH]3)coc2c(CN2CCCCC2)c1O	none
CCOc1cccc(CNc2ccc(O)cc2)c1OCc1ccccc1Cl	CCHF vOTU inh-1 44 | CCHF vOTU inh-2 inactive
COc1ccc(NC(=O)COC(=O)c2cc(SC)ccc2Cl)c(OC)c1	CCHF vOTU inh-1 30.2 | CCHF vOTU inh-2 inactive
CCCCN1C(=S)NC[C@@H]1c1ccccc1	CCHF vOTU inh-1 33 | CCHF vOTU inh-2 inactive
O=C(CSc1ncccn1)Nc1ccc(S(=O)(=O)N2CCCCC2)cc1	none
Cc1cccc(NC(=S)N/N=C/c2ccc(Cl)c([N+](=O)[O-])c2)c1	none
